The entries come from a sample that favours hits as a whole.
FBPA Giardia inh: qHTS Assay for Inhibitors of Fructose-1,6-bisphosphate Aldolase from Giardia Lamblia; A8B2U2; 290,000 compounds, 0.71% hits; Potency, µM (titrated, usually from 59.6 µM), actives largely listed as inhibitors; purified Giardia FBPA; also: nearly all actives have a fitted effect of over 55% in size
Target sequence (A8B2U2 whole entry, looked up): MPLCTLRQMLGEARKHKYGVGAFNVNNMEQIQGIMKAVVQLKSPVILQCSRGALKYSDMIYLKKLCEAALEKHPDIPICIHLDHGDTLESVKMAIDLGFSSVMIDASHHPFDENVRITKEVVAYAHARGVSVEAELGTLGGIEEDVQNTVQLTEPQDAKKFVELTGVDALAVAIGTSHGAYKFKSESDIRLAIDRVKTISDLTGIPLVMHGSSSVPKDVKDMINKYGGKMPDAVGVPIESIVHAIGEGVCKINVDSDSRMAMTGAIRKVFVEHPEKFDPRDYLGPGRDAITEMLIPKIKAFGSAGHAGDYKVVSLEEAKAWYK
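40 nM FBPA preincubated 10 min at RT with compound (up to 57.5 uM final), then substrate plus GAPDH/TPI/NAD/arsenate coupling and diaphorase/resazurin added. Fluorescence read after 20 min at RT, 525/598 nm.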
Sm TGR block: qHTS Assay for the Inhibitors of Schistosoma Mansoni Peroxiredoxins; Potency, µM (highest dose often 114 µM), hits mostly inhibitors; AID 485364, 2010; purified TGR, DTNB reduction, TNB absorbance 405 nm; 360,000 compounds, 3% hits; also: nearly all actives have a fitted effect of over 60% in size
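First, TGR (20 nM dispensed) and NADPH were mixed with compound. Second, a 15 min room-temperature incubation followed. Third, further NADPH and then DTNB were added to start the reaction. Finally, TNB absorbance was monitored kinetically.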
Shiga inhibitor: A qHTS for Small Molecule Inhibitors of Shiga Toxin; AID 2315, 2010; inhibition, % at 38.7 µM; Vero cells, Shiga toxin protein synthesis inhibition reporter; 290,000 compounds, 9.2% hits; in the data active = inhibition mostly above about 28%, no sharp cut-off; inactive = mostly below about 43%
LmPK inh: qHTS Assay for Inhibitors of Leishmania Mexicana Pyruvate Kinase (LmPK) | 290,000 compounds, 0.37% hits | Potency, µM (titrated, usually from 57.5 µM), usual class: inhibitors | purified LmPK, Kinase-Glo ATP luminescence, 1 h
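qHTS format; LmPK 0.1 nM; substrates PEP 0.5 mM and ADP 0.1 mM. One-hour room-temperature incubation, then coupled luciferase luminescence; 0.5 nM enzyme wells mark activation.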
Cycloheximide cs: Cycloheximide Counterscreen for Small Molecule Inhibitors of Shiga Toxin | cell reporter, cycloheximide protein synthesis inhibition counterscreen | max response, % | 300,000 compounds, 12% hits | AID 2314, 2010; in the data active = max response mostly above about 13%, no sharp cut-off; inactive = mostly below about 14%; also: read at 38.3 µM for the half of the compounds with a filed dose
TbPYK inhibitor: qHTS of Trypanosoma Brucei Inhibitors; pyruvate kinase (Trypanosoma brucei), Q57TT1; TbPYK enzyme, Kinase-Glo Plus ATP luminescence, 45 min; Potency, µM (series often up to 76.8 µM), hits mostly inhibitors; 410,000 compounds, 0.12% hits; AID 624173, 2012; also: nearly all actives have a fitted effect of over 50% in size
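Screened from lowest to highest concentration, compounds were pinned into TbPYK/substrate mixtures, and ADP (130 uM final) was added. Plates sat at room temperature for 45 min prior to Kinase-Glo Plus detection by luminescence.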
A number is an active result; – = inactive; ? = inconclusive; · = no result shown; + = active, no number; ! = not active in a repeat; [ ] = remark or other dose. Unless noted, calls follow the shape of the dose curve; as a rule, active = well fitted curve in the direction sought with a large enough effect; inconclusive = small, poorly fitted or top-dose-only effect, or another doubt; inactive = no such curve, though single readings can be large; an effect the other way counts as inactive or inconclusive.

SMILES	FBPA Giardia inh	Sm TGR block	Shiga inhibitor	LmPK inh	Cycloheximide cs	TbPYK inhibitor
CCOc1ccc(OCCCCn2ccnc2)cc1	–	–	–	–	26	–
Clc1ccc(CSc2snnc2-c2ccccc2)cc1	–	–	–	–	23	–
CN1CCN(S(=O)(=O)c2ccc(NC(=O)Cc3ccc([N+](=O)[O-])cc3)cc2)CC1	·	–	–	–	–	–
O=C(O)c1ccc(N=NN2CCCCCC2)cc1	–	–	73.6	–	42.2	–
O=C(Nc1cccc(C(F)(F)F)c1)C1CCCN(c2ncccn2)C1 (stereo not drawn)	–	–	–	–	–	–
CC1CCC/C(=N/Nc2nc3ccccc3s2)C1 (stereo not drawn)	–	–	123	–	45	–
CCn1c(=O)c2cc(C(=O)NCCC(C)C)sc2c2ccccc21	–	–	–	–	–	–
Cc1cccc(C(=O)Nc2ccc3c(c2)C(=O)NC3=O)c1	–	–	–	–	20.9	–
CC(C)(C)c1ccc(/C=N/NC(=O)c2ccccn2)cc1	–	–	42.3	–	38.3	–
CC(=O)NCCc1nc2cc(NC(=O)c3ccc(Cl)cc3)ccc2n1C	–	–	64	–	24	–
O=S(=O)(NC(=S)NC1CCCCC1)c1ccc(Cl)cc1	–	12.6µM	–	–	–	–
O=C(CC1Sc2ccccc2NC1=O)c1ccc(Br)cc1 (stereo not drawn)	–	–	58.2	–	37.7	–
CCN(CC)S(=O)(=O)c1csc(C(=O)Nc2ccccn2)c1	–	–	+	–	22	–
O=C(N/N=C/c1cn(-c2ccccc2)nc1-c1ccccc1)c1ccco1	–	–	42.0	–	20.8	–
Cc1ccn2c(NC3CCCC3)c(-c3cccs3)nc2c1	?	20µM	28	–	23	–
Cc1cc(NC(=O)CSc2nc(-c3cccc(F)c3)nc3c2c(=O)n(C)c(=O)n3C)no1	·	–	·	·	·	–
Cn1c2ccccc2c2ccc3c(c21)C(=O)C=CC3=O	·	·	·	·	·	22µM
Cc1occc1C(=O)NCCc1cccc(Cl)c1	–	–	130	–	69	–
CCOC(=O)c1ccccc1NC(=O)CSc1ccc(-c2sc(C)nc2C)nn1	·	–	·	·	·	–
CCOc1ccccc1CNC(=O)c1cnc2sc(N(CC)CC)nn2c1=O	·	–	·	·	·	–
CN(C)c1ccc(/C=N/NC(=O)CCc2nc3ccccc3[nH]2)cc1	–	–	–	–	–	–
CCOc1ccccc1C(=O)NCC(=O)NNC(=O)c1cccc(S(=O)(=O)Nc2ccc(OC)cc2)c1	·	–	·	·	·	–
O=C(CCCCn1c(=O)c2ccccc2n(Cc2cccc(F)c2)c1=O)NCCc1ccccc1	·	–	·	·	·	–
COc1ccc(Nc2ncnc3c2cnn3-c2ccccc2)cc1OC	–	–	–	–	–	–
COc1ccc(OC)cc1	·	·	·	·	·	–
SMILES	FBPA Giardia inh	Sm TGR block	Shiga inhibitor	LmPK inh	Cycloheximide cs	TbPYK inhibitor
COC(=O)c1ccc2nc(C)cc(Nc3cccc(Cl)c3C)c2c1	·	–	·	·	·	–
COCC(C)n1c(C)cc(C(=O)COC(=O)CNC(=O)c2ccccc2)c1C (stereo not drawn)	–	–	86	–	53	–
Cc1ccc2nc(N(Cc3cccnc3)C(=O)C3COc4ccccc4O3)sc2c1 (stereo not drawn)	·	–	·	·	·	–
O=C(Cn1cccc1C(=O)c1ccccc1)NCc1cccc(Cl)c1	–	–	53	–	32	–
O=C(Nc1ccccc1F)NC1CCCCCCC1	–	–	98.1	–	57.3	–
CCc1nnc(NS(=O)(=O)c2ccc(NC(=S)NC(=O)c3ccccc3)cc2)s1	–	39.8µM	–	–	–	–
COc1ccc(CCNC(=O)/C=C/c2ccco2)cc1	–	10µM	–	–	–	?
O=C(C1=C[C@@H](C2CC2)C[C@@H](OCCCCO)O1)N1CCOCC1	–	56.2µM	–	–	–	–
Cn1ncc(Cl)c1C(=O)NCc1ccco1	–	18µM	–	–	–	–
CCN(CC)S(=O)(=O)c1ccc(/C=C/C(=O)Nc2cccc(F)c2)cc1	–	–	–	–	33.3	–
Cc1ccc(/C=N/N(C)C2=NS(=O)(=O)c3ccccc32)o1	–	–	–	–	–	·
O=C(N/N=C/c1ccccn1)c1c[nH]c2ccccc12	?	–	65	–	49	–
Cc1ccc(/C=C2\SC(N)=NC2=O)s1	–	–	–	–	–	–
O=C(NCC(c1cccs1)S(=O)(=O)c1cccs1)c1ccc(F)c(F)c1 (stereo not drawn)	·	?	·	·	·	–
CC(=O)Nc1ccc(O)c(-c2nc3ccccc3s2)c1	–	–	131	–[11.5 µM]	49	–
Cc1nnc(N/N=C/c2ccc(Br)cc2)n1N	?	–	·	–	10.0	–
O=C(Nc1nc(-c2ccccn2)cs1)c1ccc(Cl)s1	?	–	–	–	–	–
CCNC(=O)C1CCCN1S(=O)(=O)c1ccc2ccccc2c1 (stereo not drawn)	·	–	–	–	–	–
O=Nc1ccc2oc(=O)ccc2c1	–	·	·	·	·	·
CCc1ccc(C2=CC(c3cccc(C)c3)n3c(nc4ccccc43)N2)cc1 (stereo not drawn)	·	–	·	·	·	–
COc1ccc(NC(=O)c2ccc(C)cc2)c[n+]1[O-]	–	–	–	–	12	–
CN(C)c1ccc(-c2nc3ccccn3c2/N=C/c2ccc(Br)cc2)cc1	–	–	–	–	46	–
O=C(CNC(=O)c1cccs1)N/N=C/c1ccc(O)cc1O	–	–	–	–	–	–
COc1cccc(/C(O)=C2/C(=O)C(=O)N(CCN3CCOCC3)C2c2cccnc2)c1 (stereo not drawn)	–	22.4µM	–	–	–	–
CC(C)c1ccc(NC(=O)c2cc(Br)ccc2Br)cc1	–	·	60	–	43	–
SMILES	FBPA Giardia inh	Sm TGR block	Shiga inhibitor	LmPK inh	Cycloheximide cs	TbPYK inhibitor
COCCN(CCOC)c1ncnc2c1cnn2-c1ccc(Cl)cc1	–	–	76.3	–	59.6	–
CCC(Cc1ccccc1)NC(=O)/C=C/c1ccco1 (stereo not drawn)	–	10µM	·	–	–	?
CC(C)Oc1cccc(C(=O)NC(=S)Nc2ccc(N3CCN(C)CC3)cc2)c1	–	45µM	–	–	26	–
Cn1cc(-c2nc3cnc(Oc4ccccc4)nc3n(CCC#N)c2=O)c2ccccc21	–	·	·	·	·	–
CN(C)c1ccc(CNC(=O)CN2C(=O)C3CCCCN3c3ccc(C(=O)N4CCCC4)cc32)cc1 (stereo not drawn)	·	–	·	·	·	–
O=C(CSc1nnc2ccccn12)NNC(=O)c1ccc(Br)cc1	–	–	–	–	–	–
O=C(CSc1nc(=O)[nH]c2c1CCC2)NCc1ccc(Cl)cc1	·	–	·	·	·	–
Cc1cc(-n2c(C)nc3ccccc3c2=O)ccc1NC(=O)c1ccc(C)c([N+](=O)[O-])c1	·	–	·	·	·	–
O=C(c1cc(-c2ccco2)nc2ccccc12)N1CCN(c2ccc(F)cc2)CC1	?	?	78	–	33	–
Cc1cccc2nc(COc3ccc(-c4ccccc4)cc3)cn12	–	–	85	25µM	43	·
